In PubChem BioAssay (NCI):
“And” between values parts separate entries of the source, which are not always exact repeats. Equal entries are not always repeated. About 83,000 compounds went through this panel and 20% of them were active in at least one assay; those are over-represented in the sample as a whole.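 Treatment: one concentration, 48 hours, 96-well format. Scoring: percent growth, with anything below 10 considered active.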 The source made the active and inactive calls.

Legend:
Experiment in all cases: NCI-60 one-dose screen, 48 h (100 = growth as untreated, 0 = no growth, -100 = all killed)
Conditions in all cases: 10 µM unless noted
MOLT-4 leukemia = tested on: MOLT-4 leukemia
SR leukemia = tested on: SR leukemia
RPMI-8226 leukemia = tested on: RPMI-8226 leukemia
OVCAR-8 ovarian = tested on: OVCAR-8 ovarian
OVCAR-5 ovarian = tested on: OVCAR-5 ovarian
OVCAR-4 ovarian = tested on: OVCAR-4 ovarian
SK-OV-3 ovarian = tested on: SK-OV-3 ovarian
IGROV1 ovarian = tested on: IGROV1 ovarian
OVCAR-3 ovarian = tested on: OVCAR-3 ovarian
HS 578T breast = tested on: HS 578T breast
NCI/ADR-RES ovarian = tested on: NCI/ADR-RES ovarian
T-47D breast = tested on: T-47D breast
BT-549 breast = tested on: BT-549 breast
MDA-MB-435 melanoma = tested on: MDA-MB-435 melanoma
SW-620 colon = tested on: SW-620 colon
MCF7 breast = tested on: MCF7 breast
HCT-116 colon = tested on: HCT-116 colon
HCC-2998 colon = tested on: HCC-2998 colon
KM12 colon = tested on: KM12 colon

SMILES	growth (MOLT-4 leukemia)	growth (SR leukemia)	growth (RPMI-8226 leukemia)	growth (OVCAR-8 ovarian)	growth (OVCAR-5 ovarian)	growth (OVCAR-4 ovarian)	growth (SK-OV-3 ovarian)	growth (IGROV1 ovarian)	growth (OVCAR-3 ovarian)	growth (HS 578T breast)	growth (NCI/ADR-RES ovarian)	growth (T-47D breast)	growth (BT-549 breast)	growth (MDA-MB-435 melanoma)	growth (SW-620 colon)	growth (MCF7 breast)	growth (HCT-116 colon)	growth (HCC-2998 colon)	growth (KM12 colon)
C(=NC1CCCCC1)=NC1CCCCC1	101% (inactive) and 86.1% (inactive)	89.5% (inactive) and 83.7% (inactive)	97.6% (inactive) and 50% (inactive)	124% (inactive) and 77.4% (inactive)	89.7% (inactive) and 90.7% (inactive)	107% (inactive) and 59.9% (inactive)	109% (inactive) and 91.6% (inactive)	108% (inactive) and 88.4% (inactive)	117% (inactive) and 73% (inactive)	91.8% (inactive)	111% (inactive) and 75.5% (inactive)	104% (inactive) and 14.6% (inactive)	113% (inactive) and 91.1% (inactive)	101% (inactive) and 88.4% (inactive)	106% (inactive) and 88.6% (inactive)	100% (inactive) and 87.2% (inactive)	93.6% (inactive) and 81.4% (inactive)	105% (inactive) and 87.7% (inactive)	109% (inactive) and 95.7% (inactive)
CCOP(=O)(NC)OCC	127% (inactive)	71.3% (inactive)	92.8% (inactive)	115% (inactive)	91.5% (inactive)	105% (inactive)	104% (inactive)	105% (inactive)	99.5% (inactive)	98.4% (inactive)	102% (inactive)	102% (inactive)	112% (inactive)	132% (inactive)	108% (inactive)	101% (inactive)	92.1% (inactive)	112% (inactive)	106% (inactive)
O=C(CBr)OCCOC(=O)CBr	64.1% (inactive)	8.37% (active)	33.8% (inactive)	93.7% (inactive)	117% (inactive)	38.3% (inactive)	133% (inactive)	-45.8% (active)	87.5% (inactive)	3.4% (active)	99.9% (inactive)	79.5% (inactive)	65.4% (inactive)	91.6% (inactive)	58.1% (inactive)	68.5% (inactive)	69.2% (inactive)	110% (inactive)	99.5% (inactive)
CC[C@H](C)[C@H](NC(=O)[C@H]1CCCCN1C)C(=O)N(C)[C@H](C(=O)NC12CC(C(=O)N[C@@H](Cc3ccccc3)C[C@H](C)C(=O)OC)(C1)C2)C(C)C	104% (inactive)	114% (inactive)	108% (inactive)	96.8% (inactive)	98.4% (inactive)	90.8% (inactive)	104% (inactive)	105% (inactive)	101% (inactive)	118% (inactive)	103% (inactive)	85.7% (inactive)	101% (inactive)	108% (inactive)	107% (inactive)	96.4% (inactive)	99.5% (inactive)	109% (inactive)	104% (inactive)
O=C(NCCCN1CC1)Nc1cccc2ccccc12	103% (inactive) and 83.7% (inactive)	102% (inactive) and 87.1% (inactive)	100% (inactive) and 88.4% (inactive)	80.1% (inactive) and 79.3% (inactive)	105% (inactive) and 113% (inactive)	105% (inactive) and 114% (inactive)	101% (inactive) and 95.8% (inactive)	87.5% (inactive) and 86.9% (inactive)	109% (inactive) and 113% (inactive)	96.2% (inactive) and 106% (inactive)	101% (inactive)	86.4% (inactive)	90.3% (inactive) and 105% (inactive)	108% (inactive) and 88% (inactive)	99% (inactive) and 89.6% (inactive)	82% (inactive) and 77.9% (inactive)	98.1% (inactive) and 94.2% (inactive)	97.9% (inactive) and 93.4% (inactive)	103% (inactive) and 102% (inactive)
CCCCCCCCCCCCCCCC[N+](C)(C)C	-52.4% (active)	-54.9% (active) and -48.6% (active)	-14.9% (active) and -9.1% (active)	0.0915% (active)	-4.82% (active)	-34.5% (active) and 17.2% (inactive)	-55.5% (active) and 11% (inactive)	-64% (active) and -56.6% (active)	-85.4% (active) and -1.42% (active)	-24.3% (active) and 2.19% (active)	51.9% (inactive) and 82.5% (inactive)	4.4% (active) and -13.9% (active)	-76% (active) and -41.5% (active)	-70.1% (active) and 7.38% (active)	-92.5% (active) and 8.75% (active)	-78% (active) and 16.9% (inactive)	-72% (active) and 4.21% (active)	-91% (active) and 20.9% (inactive)	-83% (active) and -93.1% (active)
